Source: PubChem BioAssay AID1345085 (National Center for Advancing Translational Sciences (NCATS), 2018)
Records with an inconclusive call do not appear. The source made the active and inactive calls. The call rests on the fitted dose curve; in most records, active means well fitted cell-killing curve with a large enough effect; inconclusive means small, poorly fitted or top-dose-only effect, or effect the other way; inactive means no such curve, though single readings can be large or run the other way.

What follows are molecules tested on SW626 (assay: Confirmatory qHTS for gynecologic anti-cancer compounds from libraries of approved drugs and bioactive compounds). Details: gynecologic cancer cell panel viability, ATPlite luminescence, 48 h; series mostly up to 57.6 µM; activity change, negative = viability loss: at the top concentration.
Method in brief: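 IC50 values derive from an ATPlite ATP-content luminescence assay following 48 h treatment at 37 C. Each compound ran as an 11-concentration, threefold series (57.5 uM to 0.977 nM); HEK 293T served as control line for selectivity index.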
Further: nearly all actives have a fitted effect of over 55% in size.
On the % scale 0 is the no-effect control and ±100 the full control effect; potency means the concentration at half of the fitted maximal effect.

SMILES | Potency | activity change, negative = viability loss
OCc1ccc(-c2ccc(-c3ccc(CO)s3)o2)s1 | 10.6 µM (active) | –
Cc1csc(NC(=O)c2sc3nc4c(c(C(F)(F)F)c3c2N)CCC4)n1 | 1.72 µM (active) | –
O=C1Cc2cc(CCN3CCN(c4nsc5ccccc45)CC3)c(Cl)cc2N1 | – | -0.656% (inactive)
O=C1N(c2ccccc2)c2ccccc2C1(Cc1ccncc1)Cc1ccncc1 | – | 4.32% (inactive)
CN(C[C@@H]1COCCO1)S(=O)(=O)Nc1ccc2ccc3ncc(-c4cnn(C)c4)cc3c(=O)c2c1 | – | 0.279% (inactive)
O=c1[nH]c(=O)n([C@H]2C[C@H](O)[C@@H](CO)O2)cc1C(F)(F)F | – | -9.33% (inactive)
CC(=O)OC12COC1CC(O)C1(C)C(=O)C(O)C3=C(C)C(OC(=O)C(O)C(NC(=O)OC(C)(C)C)c4ccccc4)CC(O)(C(OC(=O)c4ccccc4)C21)C3(C)C (stereo not given) | – | 8.89% (inactive)
CCN(CC)CCCC(C)Nc1ccnc2cc(Cl)ccc12 (stereo not given) | – | -5.13% [at 19.5 µM] (inactive)
COc1ccc(CCC(=O)c2c(O)cc(O[C@@H]3O[C@H](CO)[C@@H](O)[C@H](O)[C@H]3O[C@@H]3O[C@@H](C)[C@H](O)[C@@H](O)[C@H]3O)cc2O)cc1O | – | 3.71% (inactive)
COc1ccc(OC)c(-c2nnc3ccc(-c4ccc(OC)c(O[C@@H]5CCOC5)c4)nn23)c1 | 8.63 µM (active) | –
Cc1nc(NC(=O)N2CCCC2C(N)=O)sc1-c1csc(C(C)(C)C)n1 (stereo not given) | – | -10.7% (inactive)
Cn1cnc2c(F)c(Nc3ccc(Br)cc3Cl)c(C(=O)NOCCO)cc21 | 2.73 µM (active) | –
CNCc1ccc(-c2[nH]c3cc(F)cc4c3c2CCNC4=O)cc1 | – | -7.71% (inactive)
CC(C)Oc1ccc(C(=O)NC(CNC(=O)CN(C)C)Cc2ccc(-c3cn4cccc(C(C)O)c4n3)cc2)cc1Cl (stereo not given) | – | -23.5% (inactive)
NC1(c2ccc(-c3nc4ccn5c(=O)[nH]nc5c4cc3-c3ccccc3)cc2)CCC1 | – | -17.6% (inactive)
